PubChem BioAssay (EPA / NIEHS)
The source made the active and inactive calls. The calls were made as follows: active = hit-call score of the fitted dose curve at least 0.9, where 1 is the maximum; inactive = score below 0.9.

What follows are molecules tested on Vascular endothelial growth factor receptor 2 (Homo sapiens) (UniProt P35968) (assay: BSK_4H_VEGFRII: BioMAP Diversity Plus: 4H Assay for Vascular endothelial growth factor receptor 2 (VEGFR2) Biomarker Activity (AID 2283031;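 as to AC50: cell-surface VEGFR2 protein level quantified by ELISA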)). Settings: primary human endothelial cells (HUVEC); actives raise or lower the signal.
Summary of the method: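 Primary human umbilical vein endothelial cells in the BioMAP 4H system were dosed with test chemical, and 24 h later VEGFRII was measured by ELISA. Activity was fitted bidirectionally against DMSO as negative control and baseline.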

Structure (SMILES) | outcome | AC50
Cc1c(COC(=O)[C@@H]2[C@H](/C=C(\Cl)C(F)(F)F)C2(C)C)cccc1-c1ccccc1 | inactive | –
O=c1n(Cl)c(=O)n(Cl)c(=O)n1Cl | inactive | –
CC1(C)CCC(=Cc2ccc(Cl)cc2)C1(O)Cn1cncn1 (stereo unspecified) | inactive | –
COC(=O)N(C(=O)N1CO[C@@]2(C(=O)OC)Cc3cc(Cl)ccc3C2=N1)c1ccc(OC(F)(F)F)cc1 | inactive | –
CC1(C)CON(Cc2ccccc2Cl)C1=O | inactive | –
Cn1c(-c2ccccc2)cc(-c2ccccc2)[n+]1C | inactive | –
COC(=O)NC(=S)Nc1ccccc1NC(=S)NC(=O)OC | inactive | –
N#CN=C1SCCN1Cc1ccc(Cl)nc1 | inactive | –
CS(=O)(=O)c1cc(C(F)(F)F)ccc1C(=O)c1cnoc1C1CC1 | inactive | –
COP(=S)(OC)SCn1nnc2ccccc2c1=O | inactive | –
CCSC(=O)N1CCCCCC1 | inactive | –
O=C(O)c1c(Cl)ccc2cc(Cl)cnc12 | inactive | –
CCCCOCN(C(=O)CCl)c1c(CC)cccc1CC | – | 31.1 µM (active)
CC(C)N1C(=O)c2ccccc2NS1(=O)=O | inactive | –
CCCCC(O)(Cn1cncn1)c1ccc(Cl)cc1Cl (stereo unspecified) | inactive | –
COCC(C)N(C(=O)CCl)c1c(C)csc1C (stereo unspecified) | inactive | –
CC1(C)C(C=C(Cl)Cl)C1C(=O)OC(C#N)c1cccc(Oc2ccccc2)c1 (stereo unspecified) | inactive | –
CCOP(=S)(OCC)Oc1nc(Cl)n(C(C)C)n1 | inactive | –
COP(=O)(OC)O/C(C)=C/C(=O)N(C)C | inactive | –
CCN(CC)c1nc(C)cc(OP(=S)(OC)OC)n1 | inactive | –
Cc1cc(C)nc(Nc2ccccc2)n1 | inactive | –
